Test results: the supplement of paper PMC8728848
This is one part of a sample in which the strongest signals are shown more often than they occur.

Key:
Test in all cases: glycan array binding signal (z-score within array); higher = stronger binding
Conditions in all cases: glycan notation: IUPAC condensed, linker removed
[1] = target: Fuc(a1-2)Gal(b1-3)GlcNAc(b1-2)Man(a1-3)[Fuc(a1-2)Gal(b1-3)GlcNAc(b1-2)Man(a1-6)]Man(b1-4)GlcNAc(b1-4)GlcNAc
Summary of the method: (§1)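 The Consortium for Functional Glycomics database supplied 3228 glycan arrays, of which those lacking an available protein sequence were dropped. The binding signal, a within-array Z-score, was averaged across arrays of the same protein sequence and across linkers. Negative scores can be read as non-binding.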

[2] = target: Fuc(a1-2)Gal(b1-3)[Fuc(a1-4)]GlcNAc(b1-2)Man(a1-3)[Fuc(a1-2)Gal(b1-3)[Fuc(a1-4)]GlcNAc(b1-2)Man(a1-6)]Man(b1-4)GlcNAc(b1-4)GlcNAc
Summary of the method: as §1

[3] = target: Fuc(a1-2)[Gal(a1-4)]Gal(b1-4)GlcNAc
Summary of the method: as §1

Gal(a1-3)Gal(b1-4)Glc = target: Gal(a1-3)Gal(b1-4)Glc
Summary of the method: as §1

Gal(a1-4)Gal(b1-4)GlcNAc = target: Gal(a1-4)Gal(b1-4)GlcNAc
Summary of the method: as §1

Gal(b1-3)GalNAc = target: Gal(b1-3)GalNAc
Summary of the method: as §1

[4] = target: Gal(b1-4)GlcNAc(a1-6)Gal(b1-4)GlcNAc
Summary of the method: as §1

[5] = target: Gal(b1-4)GlcNAc(b1-3)Gal(b1-4)GlcNAc(b1-3)Gal(b1-4)GlcNAc
Summary of the method: as §1

[6] = target: Gal(b1-4)GlcNAc(b1-3)[Gal(b1-4)GlcNAc(b1-6)]Gal(b1-4)GlcNAc
Summary of the method: as §1

Gal3S(b1-3)GlcNAc = target: Gal3S(b1-3)GlcNAc
Summary of the method: as §1

[7] = target: Gal3S(b1-3)[Fuc(a1-4)]GlcNAc
Summary of the method: as §1

Gal3S4S(b1-4)GlcNAc = target: Gal3S4S(b1-4)GlcNAc
Summary of the method: as §1

Gal6S(b1-4)GlcNAc = target: Gal6S(b1-4)GlcNAc
Summary of the method: as §1

Gal6S(b1-4)GlcNAc6S = target: Gal6S(b1-4)GlcNAc6S
Summary of the method: as §1

GalNAc(a1-3)Gal = target: GalNAc(a1-3)Gal
Summary of the method: as §1

[8] = target: GalNAc(b1-4)GlcNAc(b1-2)Man(a1-3)[GalNAc(b1-4)GlcNAc(b1-2)Man(a1-6)]Man(b1-4)GlcNAc(b1-4)GlcNAc
Summary of the method: as §1

GlcA(b1-3)GlcNAc = target: GlcA(b1-3)GlcNAc
Summary of the method: as §1

GlcA(b1-6)Gal = target: GlcA(b1-6)Gal
Summary of the method: as §1

[9] = target: GlcNAc(b1-4)GlcNAc(b1-4)GlcNAc
Summary of the method: as §1

[10] = target: Man(a1-3)[Man(a1-6)]Man(a1-6)[Man(a1-3)]Man(b1-4)GlcNAc(b1-4)GlcNAc
Summary of the method: as §1

Man(b1-4)GlcNAc = target: Man(b1-4)GlcNAc
Summary of the method: as §1

Neu5Ac(a2-3)Gal = target: Neu5Ac(a2-3)Gal
Summary of the method: as §1

[11] = target: Neu5Ac(a2-3)Gal(b1-4)[Fuc(a1-3)]GlcNAc
Summary of the method: as §1

[12] = target: Neu5Ac(a2-6)Gal(b1-4)GlcNAc(b1-2)Man(a1-3)Man(b1-4)GlcNAc(b1-4)GlcNAc
Summary of the method: as §1

[13] = target: Neu5Ac(a2-6)Gal(b1-4)GlcNAc(b1-2)Man(a1-6)[GlcNAc(b1-2)Man(a1-3)]Man(b1-4)GlcNAc(b1-4)GlcNAc
Summary of the method: as §1

[14] = target: Neu5Ac(a2-8)Neu5Ac(a2-3)[GalNAc(b1-4)]Gal(b1-4)Glc
Summary of the method: as §1

[15] = target: Neu5Ac(a2-8)Neu5Ac(a2-8)Neu5Ac(a2-8)Neu5Ac(a2-3)[GalNAc(b1-4)]Gal(b1-4)Glc
Summary of the method: as §1

[16] = target: Neu5Gc(a2-3)Gal(b1-4)GlcNAc
Summary of the method: as §1

[17] = target: Fuc(a1-2)Gal(b1-4)[Fuc(a1-3)]GlcNAc(b1-2)Man(a1-3)[Fuc(a1-2)Gal(b1-4)[Fuc(a1-3)]GlcNAc(b1-2)Man(a1-6)]Man(b1-4)GlcNAc(b1-4)GlcNAc
Summary of the method: as §1

[18] = target: Fuc(a1-2)[GalNAc(a1-3)]Gal(b1-4)GlcNAc
Summary of the method: as §1

[19] = target: Fuc(a1-3)[Gal(b1-4)]GlcNAc(b1-4)Gal(b1-4)[Fuc(a1-3)]GlcNAc
Summary of the method: as §1

[20] = target: Fuc(a1-3)[Gal3S(b1-4)]Glc6S
Summary of the method: as §1

[21] = target: Fuc(a1-3)[GalNAc(b1-4)]GlcNAc
Summary of the method: as §1

[22] = target: Fuc(a1-3)[Neu5Ac(a2-3)]Gal(b1-4)GlcNAc(b1-3)GalNAc
Summary of the method: as §1

[23] = target: Gal(b1-3)GalNAc(a1-3)[Fuc(a1-2)]Gal(b1-4)GlcNAc
Summary of the method: as §1

[24] = target: Gal(b1-3)[Fuc(a1-4)]GlcNAc(b1-2)Man(a1-3)[Gal(b1-3)[Fuc(a1-4)]GlcNAc(b1-2)Man(a1-6)]Man(b1-4)GlcNAc(b1-4)GlcNAc
Summary of the method: as §1

Gal(b1-4)Glc6S = target: Gal(b1-4)Glc6S
Summary of the method: as §1

[25] = target: Gal(b1-4)GlcNAc(b1-3)Gal(b1-3)GlcNAc
Summary of the method: as §1

[26] = target: Gal(b1-4)GlcNAc(b1-3)Gal(b1-4)GlcNAc
Summary of the method: as §1

[27] = target: Gal(b1-4)GlcNAc(b1-3)[GlcNAc(b1-6)]Gal(b1-4)GlcNAc
Summary of the method: as §1

[28] = target: GlcNAc(b1-2)Man(a1-3)[GlcNAc(b1-2)Man(a1-6)]Man(b1-4)GlcNAc(b1-4)GlcNAc
Summary of the method: as §1

GlcNAc(b1-6)GalNAc = target: GlcNAc(b1-6)GalNAc
Summary of the method: as §1

Man(a1-2)Man(a1-3)Man = target: Man(a1-2)Man(a1-3)Man
Summary of the method: as §1

[29] = target: Neu5Ac(a2-3)Gal(b1-4)GlcNAc(b1-2)Man(a1-3)[GlcNAc(b1-2)Man(b1-4)GlcNAc(b1-2)Man(a1-6)]Man(b1-4)GlcNAc(b1-4)GlcNAc
Summary of the method: as §1

[30] = target: Neu5Ac(a2-3)Gal(b1-4)GlcNAc(b1-3)Gal(b1-3)GlcNAc
Summary of the method: as §1

[31] = target: Neu5Ac(a2-3)Gal(b1-4)GlcNAc6S
Summary of the method: as §1

[32] = target: Neu5Ac(a2-3)Gal(b1-4)[Fuc(a1-3)]GlcNAc6S
Summary of the method: as §1

[33] = target: Neu5Ac(a2-3)[Neu5Ac(a2-6)]GalNAc
Summary of the method: as §1

[34] = target: Neu5Ac(a2-6)Gal(b1-4)GlcNAc(b1-2)Man(a1-3)[Gal(b1-4)GlcNAc(b1-2)Man(a1-6)]Man(b1-4)GlcNAc(b1-4)GlcNAc
Summary of the method: as §1

[35] = target: Neu5Ac(a2-6)Gal(b1-4)GlcNAc(b1-3)Gal(b1-4)GlcNAc
Summary of the method: as §1

[36] = target: Neu5Ac(a2-6)Gal(b1-4)GlcNAc6S
Summary of the method: as §1

[37] = target: Neu5Ac(a2-8)Neu5Ac(a2-8)Neu5Ac(a2-3)Gal(b1-4)Glc
Summary of the method: as §1

Neu5Ac(b2-6)GalNAc = target: Neu5Ac(b2-6)GalNAc
Summary of the method: as §1

B1: Adiponectin (Rattus norvegicus), Q8K3R4 (protein)
chain: MLLLQALLFLLILPSHEGITATEGPGALVPPPKETCAGWMAGIPGYPGHNGIPGRDGRDGTPGEKGEKGDAGVLGPKGDPGDAGMTGAEGPRGFPGTPGRKGEPGEAAYMYHSAFSVGLETRVTVPNVPIRFTKIFYNQQNHYDGSTGKFHCNIPGLYYFSYHITVYMKDVKVSLFKKDKAVLFTYDQYQEKNVDQASGSMLLHLEVGDQVWLQVYGEGDNNGLYADNVNDSTFTGFLLYHDTN
glycan array binding signal (z-score) [1]: 4.69 | glycan array binding signal (z-score) [2]: 2.87 | glycan array binding signal (z-score) [3]: -0.75 | glycan array binding signal (z-score) (Gal(a1-3)Gal(b1-4)Glc): 2.17 | glycan array binding signal (z-score) (Gal(a1-4)Gal(b1-4)GlcNAc): -0.311 | glycan array binding signal (z-score) (Gal(b1-3)GalNAc): -0.573 | glycan array binding signal (z-score) [4]: -0.335 | glycan array binding signal (z-score) [5]: 3.09 | glycan array binding signal (z-score) [6]: 0.332 | glycan array binding signal (z-score) (Gal3S(b1-3)GlcNAc): -0.814 | glycan array binding signal (z-score) [7]: 1.13 | glycan array binding signal (z-score) (Gal3S4S(b1-4)GlcNAc): 0.706 | glycan array binding signal (z-score) (Gal6S(b1-4)GlcNAc): 1.04 | glycan array binding signal (z-score) (Gal6S(b1-4)GlcNAc6S): -0.915 | glycan array binding signal (z-score) (GalNAc(a1-3)Gal): 2.96 | glycan array binding signal (z-score) [8]: 4.32 | glycan array binding signal (z-score) (GlcA(b1-3)GlcNAc): -0.577 | glycan array binding signal (z-score) (GlcA(b1-6)Gal): -0.389 | glycan array binding signal (z-score) [9]: 4.87 | glycan array binding signal (z-score) [10]: -0.767 | glycan array binding signal (z-score) (Man(b1-4)GlcNAc): 0.155 | glycan array binding signal (z-score) (Neu5Ac(a2-3)Gal): 0.212 | glycan array binding signal (z-score) [11]: 0.007 | glycan array binding signal (z-score) [12]: 0.717 | glycan array binding signal (z-score) [13]: -0.838 | glycan array binding signal (z-score) [14]: 0.022 | glycan array binding signal (z-score) [15]: 0.861 | glycan array binding signal (z-score) [16]: -0.295

B2: HHL-2 (Homo sapiens), P07307 (protein)
chain: MAKDFQDIQQLSSEENDHPFHQGEGPGTRRLNPRRGNPFLKGPPPAQPLAQRLCSMVCFSLLALSFNILLLVVICVTGSQSEGHRGAQLQAELRSLKEAFSNFSSSTLTEVQAISTHGGSVGDKITSLGAKLEKQQQDLKADHDALLFHLKHFPVDLRFVACQMELLHSNGSQRTCCPVNWVEHQGSCYWFSHSGKAWAEAEKYCQLENAHLVVINSWEEQKFIVQHTNPFNTWIGLTDSDGSWKWVDGTDYRHNYKNWAVTQPDNWHGHELGGSEDCVEVQPDGRWNDDFCLQVYRWVCEKRRNATGEVA
glycan array binding signal (z-score) [1]: -0.497 | glycan array binding signal (z-score) [17]: 2.08 | glycan array binding signal (z-score) [18]: -0.68 | glycan array binding signal (z-score) [19]: -0.334 | glycan array binding signal (z-score) [20]: -0.68 | glycan array binding signal (z-score) [21]: -0.451 | glycan array binding signal (z-score) [22]: 6.72 | glycan array binding signal (z-score) [23]: -0.536 | glycan array binding signal (z-score) [24]: 0.043 | glycan array binding signal (z-score) (Gal(b1-4)Glc6S): -0.52 | glycan array binding signal (z-score) [25]: -0.728 | glycan array binding signal (z-score) [26]: -0.474 | glycan array binding signal (z-score) [27]: -0.539 | glycan array binding signal (z-score) (Gal6S(b1-4)GlcNAc6S): 3.54 | glycan array binding signal (z-score) [8]: 3.17 | glycan array binding signal (z-score) (GlcA(b1-3)GlcNAc): -0.012 | glycan array binding signal (z-score) [28]: -0.677 | glycan array binding signal (z-score) [9]: 2.8 | glycan array binding signal (z-score) (GlcNAc(b1-6)GalNAc): -0.738 | glycan array binding signal (z-score) (Man(a1-2)Man(a1-3)Man): -0.028 | glycan array binding signal (z-score) [29]: 2.39 | glycan array binding signal (z-score) [30]: 3.56 | glycan array binding signal (z-score) [31]: -0.075 | glycan array binding signal (z-score) [32]: 0.012 | glycan array binding signal (z-score) [33]: -0.847 | glycan array binding signal (z-score) [34]: 0.34 | glycan array binding signal (z-score) [35]: -0.539 | glycan array binding signal (z-score) [36]: 2.18 | glycan array binding signal (z-score) [37]: 3.59 | glycan array binding signal (z-score) [15]: 0.721 | glycan array binding signal (z-score) (Neu5Ac(b2-6)GalNAc): -0.379
